We go through eight sequences from publication PMC7862700, “An all-to-all approach to the identification of sequence-specific readers for epigenetic DNA modifications on cytosine”.

Holding throughout (test): DAPPL (digital affinity profiling via proximity ligation, sequencing); 10 mM Tris-HCl pH 7.5, 50 mM NaCl, 1 mM DTT, 4% glycerol, room temperature, 30 min; GST-TFs on glutathione beads, 16-mer random dsDNA library, 0.1% formaldehyde crosslink after washing; high values mean tight binding
Common to all, as to conditions: protein: recombinant; tags: N-terminal GST; dsDNA, one strand shown

Experiment [1] deals with T1, ERF (Homo sapiens, UniProt P50548 1-548).
T1 sequence: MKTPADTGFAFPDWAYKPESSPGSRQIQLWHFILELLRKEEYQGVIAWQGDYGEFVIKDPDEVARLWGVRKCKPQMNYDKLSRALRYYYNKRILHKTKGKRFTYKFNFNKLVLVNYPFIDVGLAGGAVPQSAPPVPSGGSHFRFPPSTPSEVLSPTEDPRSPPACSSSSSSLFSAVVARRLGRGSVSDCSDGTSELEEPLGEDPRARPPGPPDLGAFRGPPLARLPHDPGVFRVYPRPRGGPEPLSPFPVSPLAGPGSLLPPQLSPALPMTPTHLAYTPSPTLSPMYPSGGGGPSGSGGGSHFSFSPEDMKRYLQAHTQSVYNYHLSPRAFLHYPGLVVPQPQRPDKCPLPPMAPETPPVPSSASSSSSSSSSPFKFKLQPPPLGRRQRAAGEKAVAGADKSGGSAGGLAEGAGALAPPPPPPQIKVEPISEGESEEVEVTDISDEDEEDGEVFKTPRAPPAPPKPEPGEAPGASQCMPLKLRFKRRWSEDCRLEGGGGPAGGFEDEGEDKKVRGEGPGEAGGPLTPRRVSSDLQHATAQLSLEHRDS
An outline of the steps:
(§1)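 Pools were built from human transcription factors expressed in yeast as GST fusions, captured on glutathione beads and DNA-barcoded, along with a tag-only sample. Incubation with 200 nmole of a 16-mer random double-stranded DNA library lasted 30 min at room temperature in Tris/NaCl/DTT/glycerol buffer, and was followed by washing, 0.1% formaldehyde crosslinking, proximity ligation, PCR amplification and Illumina NextSeq500 sequencing. Binding signal is the quotient of each hexamer's read frequency for a factor and its frequency for the tag-only sample.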

In experiment [2] the target is T2, ETV3L (Homo sapiens, UniProt Q6ZN32 1-361).
T2 sequence: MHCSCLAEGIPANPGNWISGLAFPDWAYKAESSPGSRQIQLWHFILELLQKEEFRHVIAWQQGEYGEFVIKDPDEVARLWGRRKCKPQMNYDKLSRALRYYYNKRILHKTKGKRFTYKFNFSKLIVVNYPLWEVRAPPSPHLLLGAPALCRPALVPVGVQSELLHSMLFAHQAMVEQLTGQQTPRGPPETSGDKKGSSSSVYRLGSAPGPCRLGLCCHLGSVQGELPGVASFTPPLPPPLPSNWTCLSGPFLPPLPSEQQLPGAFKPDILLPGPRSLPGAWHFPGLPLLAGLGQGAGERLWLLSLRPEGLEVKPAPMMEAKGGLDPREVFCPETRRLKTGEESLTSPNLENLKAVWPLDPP
An outline of the steps:
as §1

Experiment [3] addresses T3, ETS2 (Homo sapiens, UniProt P15036 1-469).
T3 sequence: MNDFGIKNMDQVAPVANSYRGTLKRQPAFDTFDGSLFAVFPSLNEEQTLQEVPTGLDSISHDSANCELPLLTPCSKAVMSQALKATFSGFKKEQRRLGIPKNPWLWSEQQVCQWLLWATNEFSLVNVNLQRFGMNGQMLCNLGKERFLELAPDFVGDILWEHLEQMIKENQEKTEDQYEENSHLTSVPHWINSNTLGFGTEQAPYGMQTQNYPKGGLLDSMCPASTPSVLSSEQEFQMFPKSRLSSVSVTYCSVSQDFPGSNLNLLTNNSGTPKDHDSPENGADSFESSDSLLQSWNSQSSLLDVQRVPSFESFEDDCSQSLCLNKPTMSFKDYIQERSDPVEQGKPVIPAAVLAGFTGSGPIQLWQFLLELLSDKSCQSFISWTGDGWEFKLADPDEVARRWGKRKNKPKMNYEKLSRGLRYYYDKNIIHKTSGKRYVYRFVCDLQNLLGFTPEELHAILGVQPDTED
An outline of the steps: as §1

In experiment [4] the target is T4, SPDEF (Homo sapiens, UniProt O95238 1-335).
T4 sequence: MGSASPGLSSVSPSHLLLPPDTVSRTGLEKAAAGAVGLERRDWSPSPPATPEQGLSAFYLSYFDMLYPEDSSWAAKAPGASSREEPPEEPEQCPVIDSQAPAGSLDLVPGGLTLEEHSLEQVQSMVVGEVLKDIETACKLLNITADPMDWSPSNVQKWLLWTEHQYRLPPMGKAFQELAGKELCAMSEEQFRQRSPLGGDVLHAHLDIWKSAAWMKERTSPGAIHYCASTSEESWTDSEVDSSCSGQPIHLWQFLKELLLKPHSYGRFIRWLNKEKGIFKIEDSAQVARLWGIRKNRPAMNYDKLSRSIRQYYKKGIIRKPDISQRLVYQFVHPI
The gist of the method:
as §1

Experiment [5] addresses T5, ETV7 (Homo sapiens, UniProt Q9Y603 1-341).
T5 sequence: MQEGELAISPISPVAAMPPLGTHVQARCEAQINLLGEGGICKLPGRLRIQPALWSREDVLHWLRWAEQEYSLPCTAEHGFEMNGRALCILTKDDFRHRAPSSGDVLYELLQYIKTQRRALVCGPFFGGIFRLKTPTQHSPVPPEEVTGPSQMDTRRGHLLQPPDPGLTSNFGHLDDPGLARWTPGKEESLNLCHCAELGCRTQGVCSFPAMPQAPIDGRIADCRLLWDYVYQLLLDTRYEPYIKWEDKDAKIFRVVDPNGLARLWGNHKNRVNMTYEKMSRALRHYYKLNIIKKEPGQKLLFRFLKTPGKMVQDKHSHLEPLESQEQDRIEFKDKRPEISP
An outline of the steps:
as §1

The target of experiment [6] is T6, ELF5 (Homo sapiens, UniProt Q9UKW6-2 1-255).
T6 sequence: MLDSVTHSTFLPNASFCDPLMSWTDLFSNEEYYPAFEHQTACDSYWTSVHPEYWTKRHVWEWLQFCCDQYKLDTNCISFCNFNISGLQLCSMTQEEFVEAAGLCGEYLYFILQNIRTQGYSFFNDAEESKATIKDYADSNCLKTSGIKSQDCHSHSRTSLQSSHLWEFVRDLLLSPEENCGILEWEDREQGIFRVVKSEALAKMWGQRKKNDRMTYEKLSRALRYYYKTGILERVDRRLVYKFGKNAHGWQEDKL
An outline of the steps: as §1

Experiment [7] deals with T7, ETV3 (Homo sapiens, UniProt P41162-2 1-143).
T7 sequence: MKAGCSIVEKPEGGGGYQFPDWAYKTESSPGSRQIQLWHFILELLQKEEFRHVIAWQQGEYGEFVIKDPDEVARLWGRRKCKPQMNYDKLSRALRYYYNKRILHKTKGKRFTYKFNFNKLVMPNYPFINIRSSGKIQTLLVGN
An outline of the steps:
as §1

For experiment [8], the target named is ETV6 (Homo sapiens, UniProt P41212 1-452). The gist of the method: as §1
ETV6, sequence (P41212 whole entry): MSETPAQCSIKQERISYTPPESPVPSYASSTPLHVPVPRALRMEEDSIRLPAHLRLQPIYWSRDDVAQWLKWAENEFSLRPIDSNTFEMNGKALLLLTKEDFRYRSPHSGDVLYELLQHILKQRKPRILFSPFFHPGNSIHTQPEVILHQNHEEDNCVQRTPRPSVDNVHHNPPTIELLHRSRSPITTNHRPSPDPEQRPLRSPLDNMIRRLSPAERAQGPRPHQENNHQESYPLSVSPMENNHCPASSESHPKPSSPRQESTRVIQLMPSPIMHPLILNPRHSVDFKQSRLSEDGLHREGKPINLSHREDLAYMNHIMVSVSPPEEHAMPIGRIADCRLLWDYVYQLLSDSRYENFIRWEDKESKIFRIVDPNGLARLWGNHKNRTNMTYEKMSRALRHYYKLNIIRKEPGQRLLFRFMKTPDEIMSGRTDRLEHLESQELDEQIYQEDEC

Consider AAGCTC, for which the binding signal in experiment [1] is 1.2 fold enrichment (6-mer frequency, TF over GST control); in experiment [2] it was 1.2 fold enrichment (6-mer frequency, TF over GST control); in experiment [3] it was 1.13 fold enrichment (6-mer frequency, TF over GST control); in experiment [4], 1.06 fold enrichment (6-mer frequency, TF over GST control); in experiment [5], 1.08 fold enrichment (6-mer frequency, TF over GST control); in experiment [6], 1.07 fold enrichment (6-mer frequency, TF over GST control). For the same sequence, the binding signal is 1.18 fold enrichment (6-mer frequency, TF over GST control) in experiment [7] and 1.23 fold enrichment (6-mer frequency, TF over GST control) in experiment [8].
On to ACTCAC, for which the binding signal was 1.25 fold enrichment (6-mer frequency, TF over GST control) in experiment [1]; 1.16 fold enrichment (6-mer frequency, TF over GST control) in experiment [2]; 1.28 fold enrichment (6-mer frequency, TF over GST control) in experiment [3]; 1.22 fold enrichment (6-mer frequency, TF over GST control) in experiment [4]; 1.2 fold enrichment (6-mer frequency, TF over GST control) in experiment [5]; 1.21 fold enrichment (6-mer frequency, TF over GST control) in experiment [6]. Also, the binding signal in experiment [7] is 1.15 fold enrichment (6-mer frequency, TF over GST control); in experiment [8] it was 1.22 fold enrichment (6-mer frequency, TF over GST control).
Take TAGTGT: the binding signal in experiment [1] was 1.02 fold enrichment (6-mer frequency, TF over GST control); in experiment [2], 1.04 fold enrichment (6-mer frequency, TF over GST control); in experiment [3], 1.11 fold enrichment (6-mer frequency, TF over GST control); in experiment [4] it was 1.18 fold enrichment (6-mer frequency, TF over GST control); in experiment [5], 1.2 fold enrichment (6-mer frequency, TF over GST control); in experiment [6], 1.14 fold enrichment (6-mer frequency, TF over GST control). Further, the binding signal was 1.13 fold enrichment (6-mer frequency, TF over GST control) in experiment [7] and 1.02 fold enrichment (6-mer frequency, TF over GST control) in experiment [8].
Regarding CCGACG, the binding signal in experiment [1] is 1.32 fold enrichment (6-mer frequency, TF over GST control); in experiment [2] it was 1.23 fold enrichment (6-mer frequency, TF over GST control); in experiment [3] it was 1.33 fold enrichment (6-mer frequency, TF over GST control); in experiment [4], 1.19 fold enrichment (6-mer frequency, TF over GST control); in experiment [5] it was 1.34 fold enrichment (6-mer frequency, TF over GST control); in experiment [6], 1.28 fold enrichment (6-mer frequency, TF over GST control). Also, the binding signal is 1.16 fold enrichment (6-mer frequency, TF over GST control) in experiment [7] and 1.31 fold enrichment (6-mer frequency, TF over GST control) in experiment [8].
Turning to GTTATG, the binding signal in experiment [1] is 1.05 fold enrichment (6-mer frequency, TF over GST control); in experiment [2], 1.11 fold enrichment (6-mer frequency, TF over GST control); in experiment [3], 1.1 fold enrichment (6-mer frequency, TF over GST control); in experiment [4], 1.12 fold enrichment (6-mer frequency, TF over GST control); in experiment [5], 1.12 fold enrichment (6-mer frequency, TF over GST control); in experiment [6] it was 1.06 fold enrichment (6-mer frequency, TF over GST control). In addition, the binding signal in experiment [7] is 1.14 fold enrichment (6-mer frequency, TF over GST control); in experiment [8], 1.21 fold enrichment (6-mer frequency, TF over GST control).
With AAGTGT, the binding signal in experiment [1] is 1.24 fold enrichment (6-mer frequency, TF over GST control); in experiment [2], 1.2 fold enrichment (6-mer frequency, TF over GST control); in experiment [3] it was 1.38 fold enrichment (6-mer frequency, TF over GST control); in experiment [4] it was 1.32 fold enrichment (6-mer frequency, TF over GST control); in experiment [5], 1.42 fold enrichment (6-mer frequency, TF over GST control); in experiment [6], 1.43 fold enrichment (6-mer frequency, TF over GST control). For the same sequence, the binding signal in experiment [7] was 1.23 fold enrichment (6-mer frequency, TF over GST control); in experiment [8] it was 1.35 fold enrichment (6-mer frequency, TF over GST control).
Take CCTCCG: the binding signal in experiment [1] was 1.41 fold enrichment (6-mer frequency, TF over GST control); in experiment [2] it was 1.65 fold enrichment (6-mer frequency, TF over GST control); in experiment [3], 1.31 fold enrichment (6-mer frequency, TF over GST control); in experiment [4] it was 1.36 fold enrichment (6-mer frequency, TF over GST control); in experiment [5] it was 1.2 fold enrichment (6-mer frequency, TF over GST control); in experiment [6] it was 1.35 fold enrichment (6-mer frequency, TF over GST control). The binding signal in experiment [7] was 1.3 fold enrichment (6-mer frequency, TF over GST control); in experiment [8], 1.31 fold enrichment (6-mer frequency, TF over GST control).
As to ACGACA, the binding signal is 1.11 fold enrichment (6-mer frequency, TF over GST control) in experiment [1]; 1.12 fold enrichment (6-mer frequency, TF over GST control) in experiment [2]; 1.12 fold enrichment (6-mer frequency, TF over GST control) in experiment [3]; 1.26 fold enrichment (6-mer frequency, TF over GST control) in experiment [4]; 1.05 fold enrichment (6-mer frequency, TF over GST control) in experiment [5]; 1.18 fold enrichment (6-mer frequency, TF over GST control) in experiment [6]. For the same sequence, the binding signal was 1.08 fold enrichment (6-mer frequency, TF over GST control) in experiment [7] and 1.22 fold enrichment (6-mer frequency, TF over GST control) in experiment [8].
